Reference: PubChem BioAssay (EPA / NIEHS)
Inconclusive results are not listed. Activity calls are given as the source filed them. Rule for the calls, unless noted: active = hit-call score of the fitted dose curve at least 0.9, where 1 is the maximum; inactive = score below 0.9.

system: IYD (gene 389434); test: CCTE_GLTED_hIYD: CCTE's human Iodotyrosine Deiodinase (xIYD) Inhibition Assay, Great Lakes Toxicology and Ecology Division (GLTED) Lab (AID 2284317; active = hit-call score of the fitted dose curve at least 0.9, where 1 is the maximum;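 note: cell-free human IYD enzyme made in baculovirus insect cells; iodide freed from monoiodotyrosine measured by cerium arsenite color change at 420 nm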); details: not given
Summary of the method: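 In the IYD assay, iodide released from MIT by insect-cell-expressed human enzyme was quantified after 3 h via Sandell-Kolthoff rate at 420 nm, with plate-wise normalization to MNT and solvent controls.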

Row | SMILES | outcome | AC50
1 | CC(C)(c1ccc(OCC2CO2)cc1)c1ccc(OCC2CO2)cc1 (configuration not stated) | inactive | –
2 | CCCCCCCCc1ccc(O)cc1 | – | 35.7 µM (active)
3 | C=CC#N | inactive | –
4 | CCC(C)(C)c1ccc(O)c(C(C)(C)CC)c1 | – | 37 µM (active)
5 | O=C1C2(Cl)C3(Cl)C4(Cl)C(Cl)(Cl)C5(Cl)C3(Cl)C1(Cl)C5(Cl)C24Cl (configuration not stated) | – | 40.1 µM (active)
6 | COP(=O)(OC)O/C(=C\Cl)c1cc(Cl)c(Cl)cc1Cl | inactive | –
7 | O=C1C(Cl)=C(Cl)C(=O)c2ccccc21 | – | 55 µM (active)
8 | CCC[CH2][Sn]([CH2]CCC)([CH2]CCC)[O]C(=O)c1ccccc1 | inactive | –
9 | O=C(O)C(F)(F)C(F)(F)C(F)(F)C(F)(F)C(F)(F)C(F)(F)C(F)(F)C(F)(F)C(F)(F)C(F)(F)F | – | 51.3 µM (active)
10 | CC(C)(c1ccccc1)c1ccc(O)c(C(C)(C)c2ccccc2)c1 | – | 29.2 µM (active)
11 | C=CC(=O)OCCCCCC(C)C | inactive | –
12 | CC(C)(C)CC(C)(C)c1ccc(O)cc1 | – | 66.8 µM (active)

system: not listed separately; test: CCTE_Mundy_HCI_iCellGluta_NOG_NeuriteLength: CCTE's Neurite Outgrowth Assay in iCellGluta cells for Neurite Length, Mundy Lab (AID 2284318; active = hit-call score of the fitted dose curve at least 0.9, where 1 is the maximum); details: not given
Summary of the method: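 Automated high-content imaging of betaIII-tubulin (Alexa Fluor-488) and Hoechst-stained cells gave neurite length, normalized to the DMSO baseline.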

Row | SMILES | AC50 | outcome
13 | O=C1C2(Cl)C3(Cl)C4(Cl)C(Cl)(Cl)C5(Cl)C3(Cl)C1(Cl)C5(Cl)C24Cl (configuration not stated) | 15 µM (active) | –
14 | COP(=O)(OC)O/C(=C\Cl)c1cc(Cl)c(Cl)cc1Cl | 51.5 µM (active) | –
15 | C=C(C)C(=O)[O][Sn]([CH2]CCC)([CH2]CCC)[CH2]CCC | 0.241 µM (active) | –
16 | O=C(O)C(F)(F)C(F)(F)C(F)(F)C(F)(F)C(F)(F)C(F)(F)F | – | inactive

system: not listed separately; test: CCTE_Deisenroth_5AR_NBTE_donor: CCTE's 5alpha-reductase NanoBRET Target Engagement Assay […], Deisenroth Lab (AID 2284319); details: actives raise or lower the signal
Summary of the method: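 HEK293T cells transiently expressing SRD5A2-NanoLuc, exposed 5 h to chemicals (8 points, 10 nM - 29.9 uM), with testosterone tracer for the final 2 h. Donor luminescence at 460 nm read after Nano-Glo substrate plus extracellular NanoLuc inhibitor; bidirectional fit versus DMSO.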

Row | SMILES | outcome | AC50
17 | O=C(Nc1ccc2[nH]ccc2c1)c1cc2cc(F)ccc2n1Cc1cccc(F)c1 | inactive | –
18 | CCOP(=S)(OCC)Oc1nc(Cl)c(Cl)cc1Cl | inactive | –
19 | CC(C)(c1ccc(OCC2CO2)cc1)c1ccc(OCC2CO2)cc1 (configuration not stated) | inactive | –
20 | CCC1(c2ccc(N)cc2)CCC(=O)NC1=O (configuration not stated) | inactive | –
21 | O=C(OC1CCCCC1)c1ccccc1C(=O)OC1CCCCC1 | inactive | –
22 | C[C@@H]1C[C@@H]([C@H](O)CC2CC(=O)NC(=O)C2)C(=O)[C@@H](C)C1 | inactive | –
23 | CCN1CCC2(CC1)COc1cc3c(cc12)N(C(=O)c1ccc(-c2ccc(-c4nnc(C)o4)cc2C)cc1)CC3 | – | 2.7 µM (active)
24 | O=C1C(Cl)=C(Cl)C(=O)c2ccccc21 | – | 50 µM (active)
25 | c1cc[c]([Hg][c]2ccccc2)cc1 | inactive | –
26 | CC(=O)[O][Hg][c]1ccccc1 | – | 27.1 µM (active)
27 | O=[N+]([O-])c1ccc(O)c([N+](=O)[O-])c1 | inactive | –
28 | C=C(C)C(=O)[O][Sn]([CH2]CCC)([CH2]CCC)[CH2]CCC | – | 5.38 µM (active)
29 | CCC[CH2][Sn]([CH2]CCC)([CH2]CCC)[O]C(=O)c1ccccc1 | – | 5.2 µM (active)
30 | O=C(O)C(F)(F)C(F)(F)C(F)(F)C(F)(F)C(F)(F)C(F)(F)C(F)(F)C(F)(F)C(F)(F)C(F)(F)F | inactive | –
31 | N#CN=C(N)N | inactive | –
32 | C[C@H]1CCCC(=O)CCC/C=C/c2cc(O)cc(O)c2C(=O)O1 | inactive | –
